Source: PubChem
Rows were chosen to be rich in hits. Some 1.5% of all compounds tested hit in one or more screens of this group.
TLR4 MyD88 comp = TLR4-MyD88 interaction inhibition in cells | HeLa CL3-4 TLR4/MyD88 BLA complementation, FRET ratio | actives 0.18% (n = 200,000) | O00206+Q99836 | inhibition, % at 8.4 µM; in the data active = inhibition above about 25%
NOD2 RIPK2 PPI = inhibitors of human NOD2-RIPK2 interaction; O43353; inhibition, % at 4.98 µM; CHO BLA complementation NOD2-RIPK2, CCF4 ratio; actives 0.38% (n = 360,000); in the data active = inhibition above about 21%
Target sequence (O43353 whole entry, looked up): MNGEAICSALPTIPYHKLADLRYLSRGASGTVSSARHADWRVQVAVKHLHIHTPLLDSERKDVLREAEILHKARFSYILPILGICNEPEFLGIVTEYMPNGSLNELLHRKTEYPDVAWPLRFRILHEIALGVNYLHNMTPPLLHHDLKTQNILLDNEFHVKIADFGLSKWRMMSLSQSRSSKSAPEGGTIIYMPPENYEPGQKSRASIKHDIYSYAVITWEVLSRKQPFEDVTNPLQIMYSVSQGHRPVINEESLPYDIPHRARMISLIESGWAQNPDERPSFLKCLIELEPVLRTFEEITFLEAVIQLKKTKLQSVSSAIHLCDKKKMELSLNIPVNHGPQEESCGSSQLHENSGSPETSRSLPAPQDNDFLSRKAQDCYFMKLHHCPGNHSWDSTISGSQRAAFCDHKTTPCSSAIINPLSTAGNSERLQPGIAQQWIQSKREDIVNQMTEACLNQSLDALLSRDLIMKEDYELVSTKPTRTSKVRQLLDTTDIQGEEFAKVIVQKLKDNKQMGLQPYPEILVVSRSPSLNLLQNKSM
ABHD5-PLIN5 inh = ABHD5-PLIN5 protein interaction inhibition; Q00G26+Q8WTS1; Split G. princeps luciferase complementation, luminescence, 4 h; inhibition, % at 4 µM; actives 0.78% (n = 360,000);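 active = inhibition above the mean inhibition across every tested compound plus 3 SD, cut at about 22% in these data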
TLR9-MyD88 block = blocks human TLR9 binding to MyD88; AID 504734; Q9NR96+Q99836; inhibition, % at 4.98 µM; CHO BLA complementation TLR9-MyD88, CCF4 FRET ratio; actives 0.21% (n = 340,000);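 active = inhibition above the mean over all tested compounds plus 3 SD, cut at about 21% in these data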
NTR1 agonist = activates human neurotensin receptor 1; P30989; NTR1-U2OS beta-arrestin-GFP spot imaging, agonist mode; activation, % at 20 µM; actives 0.17% (n = 330,000);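 active = activation at or above 40% of the spot to cytoplasm intensity ratio, with at least 20 cells analyzed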
Beta2AR agonist = activates human beta-2 adrenergic receptor causing internalization | P07550 | Am2.2-beta2AR cells, FAP receptor internalization, flow cytometry | response, % (no concentration beside the values) | actives 0.43% (n = 340,000) | AID 504454;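 active = response above a set limit, near 3 SD of response in nonfluorescent compounds, cut at about 42% in these data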
TLR4-MyD88 conf = confirmation of human TLR4-MyD88 binding inhibitors. inhibition, % at 8.4 µM. shares compounds with TLR4 MyD88 comp. actives 50% (n = 350). HeLa CL3-4 BLA complementation, CCF4 FRET ratio. AID 941;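 active = mean inhibition across three repeat runs above about 25% carried over from the earlier screen, limit read from the data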
BLA inh HeLa = beta-lactamase inhibition flagged in TLR4-MyD88 counter-screen | shares compounds with TLR4 MyD88 comp | HeLa BLA reporter, CCF4 FRET ratio | inhibition, % at 8.4 µM | actives 63% (n = 350) | AID 1237;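 active = mean inhibition over three repeats above about 26% taken from the earlier screen, limit read from the data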;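 also: HeLa cells stably expressing beta-lactamase reporter as counterscreen for TLR4-MyD88 inhibitors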
Large screens that a line does not name were inactive (follow-up assays come after a bar, where shown).

CC(=O)C1=C(C)NC(SCC(=O)c2ccc(-c3ccccc3)cc2)=C(C#N)C1c1cccnc1 (centres undefined)	TLR4 MyD88 comp 30.6 (no result: NOD2 RIPK2 PPI, ABHD5-PLIN5 inh, TLR9-MyD88 block, Beta2AR agonist) | TLR4-MyD88 conf inactive | BLA inh HeLa 35.5
C[C@@H]1CC2=C(C(=O)OC(C)(C)O2)[C@H](c2ccc(Cl)cc2)O1	none (no result: TLR4 MyD88 comp, TLR9-MyD88 block, NTR1 agonist, Beta2AR agonist)
COC(=O)Nc1sc2c(c1C(N)=O)CCCCCC2	TLR4 MyD88 comp 26.5 | TLR4-MyD88 conf inactive | BLA inh HeLa inactive
C[C@H]1CN([C@@H](C)CO)C(=O)c2cc(Br)cnc2O[C@H]1CN(C)C(=O)Cc1ccccn1	none (no result: TLR4 MyD88 comp, NTR1 agonist, Beta2AR agonist)
CCCCNC(=O)N1CCN(C/C=C/c2ccccc2)CC1	TLR4 MyD88 comp 25 | TLR4-MyD88 conf inactive | BLA inh HeLa inactive
CCOc1ccc(C2C=C(c3ccccc3)Nc3ncnn32)cc1 (centres undefined)	TLR4 MyD88 comp 27 (no result: NOD2 RIPK2 PPI, ABHD5-PLIN5 inh, TLR9-MyD88 block, Beta2AR agonist) | TLR4-MyD88 conf inactive | BLA inh HeLa 41
COC(=O)[C@@]12C[C@@H](CC(=O)NCC34CC5CC(CC(C5)C3)C4)C(=O)N(Cc3ccco3)C1=CCC(C)(C)C2	none (no result: TLR4 MyD88 comp, TLR9-MyD88 block, NTR1 agonist, Beta2AR agonist)
COc1cccc2cc(C(=O)NCc3ccco3)c(=O)oc12	none
Nc1cc(-c2ccccc2)nn1Cc1ccc(Cl)cc1	TLR4 MyD88 comp 28 | TLR4-MyD88 conf inactive | BLA inh HeLa inactive
O=C(Nc1ccccc1C(=O)O)c1cccc(F)c1	none
CCCn1c(=O)[nH]c(=O)c2c1nc(-c1ccccc1OC(F)F)n2CCOC	TLR4 MyD88 comp 26 | TLR4-MyD88 conf inactive | BLA inh HeLa inactive
CC(=O)C1=CCC(c2ccccc2)N(S(=O)(=O)c2cccc(C)c2)C1 (centres undefined)	none (no result: TLR4 MyD88 comp, TLR9-MyD88 block, NTR1 agonist, Beta2AR agonist)
OC(Cc1ccccc1)c1ncc(-c2ccc3ccccc3c2)[nH]1 (centres undefined)	none (no result: TLR4 MyD88 comp, TLR9-MyD88 block, NTR1 agonist, Beta2AR agonist)
COc1ccc(-n2c(-c3ccc(Br)cc3)c[n+]3c2CCc2ccccc2-3)cc1	TLR4 MyD88 comp 26.5 | TLR4-MyD88 conf 25.5 | BLA inh HeLa inactive
COc1ccc(-c2nc3c4ccccc4ccn3c2Cc2cccc(F)c2)cc1OC	none (no result: TLR4 MyD88 comp, TLR9-MyD88 block, NTR1 agonist, Beta2AR agonist)
CS(=O)(=O)Nc1cccc(NC(=O)c2cccc3c(-c4ccc(F)c(F)c4)coc23)c1	none (no result: TLR4 MyD88 comp, TLR9-MyD88 block, NTR1 agonist, Beta2AR agonist)
CCOC(=O)c1ccoc1CSCc1ccc(C(=O)OC)o1	TLR4 MyD88 comp 27 | TLR4-MyD88 conf inactive | BLA inh HeLa inactive
NC(=O)c1sc2nc(-c3ccccc3)ccc2c1N	none (no result: TLR4 MyD88 comp)
O=C(OCn1ncc(Cl)c(Cl)c1=O)c1ccc(F)cc1	TLR4 MyD88 comp 26.9 (no result: NOD2 RIPK2 PPI, ABHD5-PLIN5 inh, TLR9-MyD88 block, Beta2AR agonist) | TLR4-MyD88 conf 28.7 | BLA inh HeLa inactive
NS(=O)(=O)c1ccc(CCNC(=O)CSc2nc3ccsc3c(=O)n2C2CC2)cc1	none
CSc1ccc(Cn2c(C)c(C(=O)NCc3ccc4c(c3)OCCO4)sc2=O)cc1	none (no result: TLR4 MyD88 comp, TLR9-MyD88 block, NTR1 agonist, Beta2AR agonist)
COCCn1c(-c2ccc(-c3ccc([N+](=O)[O-])cc3Br)o2)nc2c1c(=O)[nH]c(=O)n2CC(C)C	TLR4 MyD88 comp 43.6 | TLR4-MyD88 conf 30.4 | BLA inh HeLa 58.5
O=C(CSc1nnc(CNc2cccc(C(F)(F)F)c2)n1Cc1ccco1)NCc1ccco1	TLR4 MyD88 comp 26 | TLR4-MyD88 conf inactive | BLA inh HeLa inactive
CC(C)(C)c1ccc(CC(=O)N2CCC2(C)C(=O)NS(=O)(=O)c2ccc(Cl)s2)cc1 (centres undefined)	none (no result: TLR4 MyD88 comp, TLR9-MyD88 block, NTR1 agonist, Beta2AR agonist)
O=c1cc(-c2c(F)c(F)c(F)c(F)c2F)oc2c(F)c(F)c(F)c(F)c12	TLR4 MyD88 comp 41.8 (no result: NOD2 RIPK2 PPI, ABHD5-PLIN5 inh, TLR9-MyD88 block, Beta2AR agonist) | TLR4-MyD88 conf 37.8 | BLA inh HeLa inactive
CCOC(=O)c1c2ccc(OCC(=O)N/N=C/c3ccc(C)cc3)cc2n2ccccc12	TLR4 MyD88 comp 38 | TLR4-MyD88 conf 48 | BLA inh HeLa inactive
COc1ccc(S(=O)(=O)N2CCCC(C(=O)NCc3ccccn3)C2)cc1Cl (centres undefined)	TLR4 MyD88 comp 26 | TLR4-MyD88 conf inactive | BLA inh HeLa inactive
